PubChem BioAssay AID588489 (Sanford-Burnham Center for Chemical Genomics, 2011)
Among all 360,000 compounds or so, about 1,300 (0.36%) were called active. Rule as the data show it: active = inhibition above about 35% (passing the limit was not always enough); inactive = the rest. What follows is part of a selection rich in actives, with near analogues and random picks from the rest.

Each molecule was assayed against Polyadenylate-binding protein 1 (Homo sapiens) (UniProt P11940) (assay: inhibitors of PABP1 MLLE–PAM2 peptide binding, primary screen, biochemical, fluorescence polarization, FITC-PAM2, GST-MLLE (AID 588489;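 also: plate controls were DMSO wells with GST-MLLE for no effect and wells lacking GST-MLLE protein for full effect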)). Conditions: at 20 µM, stronger effect = higher value.
Chain of Polyadenylate-binding protein 1 (Homo sapiens) (P11940 whole entry, looked up): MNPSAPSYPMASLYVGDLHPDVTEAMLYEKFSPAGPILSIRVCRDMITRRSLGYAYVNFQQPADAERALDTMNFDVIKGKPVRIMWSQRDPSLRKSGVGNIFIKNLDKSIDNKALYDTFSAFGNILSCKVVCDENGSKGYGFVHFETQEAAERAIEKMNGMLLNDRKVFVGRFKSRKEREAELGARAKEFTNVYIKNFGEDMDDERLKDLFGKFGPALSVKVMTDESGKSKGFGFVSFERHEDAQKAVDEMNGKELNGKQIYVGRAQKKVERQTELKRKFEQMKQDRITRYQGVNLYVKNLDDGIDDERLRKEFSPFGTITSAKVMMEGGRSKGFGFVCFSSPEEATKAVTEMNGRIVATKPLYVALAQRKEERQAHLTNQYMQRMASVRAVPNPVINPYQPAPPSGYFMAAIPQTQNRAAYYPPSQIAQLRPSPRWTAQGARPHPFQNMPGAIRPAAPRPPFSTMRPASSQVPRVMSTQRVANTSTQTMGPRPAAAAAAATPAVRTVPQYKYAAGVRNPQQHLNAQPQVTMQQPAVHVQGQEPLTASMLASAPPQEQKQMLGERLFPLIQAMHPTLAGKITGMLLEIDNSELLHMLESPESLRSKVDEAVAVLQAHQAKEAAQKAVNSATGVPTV

inhibition, active:
O=C1N=C2SCCN2/C1=C\c1c(Cl)cccc1Cl 38.4%, CC(C)(C)n1nc2c(c1NC(=O)c1cc3ccccc3o1)CSC2 47.2%, COc1cc(C(=S)N2CCOCC2)ccc1O 38.4%, COc1cc(/C=C2/C(=O)ON=C2C)ccc1OCc1cccc(F)c1 41.5%, Cc1cccc(NC(=S)Nc2ccc(Cl)c(Cl)c2)c1 37.8%, CC(=O)Nc1cc(-c2ccccc2N(C)C)cn2c(-c3ccc(F)c(Cl)c3)cnc12 48.4%, CN(C(=O)CCN1C(=O)/C(=C/c2ccccc2F)SC1=S)C1CCS(=O)(=O)C1 (stereo not given) 47.2%, O=S(=O)([N-]c1nc2ccccc2nc1-[n+]1ccc(Cc2ccccc2)cc1)c1ccc(Br)s1 43.3%, COc1cccc(NC(=O)CN(C)C(=O)CSC(=S)N2CCCC2)c1 40.8%, CC(=O)Nc1ccc(SCC(=O)Nc2ccccc2Oc2ccccc2)cc1 38.1%, CCOC(=O)c1sc(=S)n(-c2cccc(OC)c2)c1N 40.5%, CCOc1ccc(Cn2c(SCCCCC#N)nc3c2c(=O)n(C)c(=O)n3C)cc1OCC 44%, COc1ccc(Br)cc1C(=O)NC(=S)Nc1cc(-c2nc3ccccc3[nH]2)ccc1C 43.3%, Nc1cccc2c1C(=O)N(Cc1nnc(-c3ccccc3Br)o1)C2=O 41.2%, Cc1cc2cc(CNC(=O)c3ccc(S(=O)(=O)N4CCOCC4)cc3)ccc2[nH]1 45.1%, O=C(Cc1ccc(Br)cc1)N1CCN(c2ccccn2)CC1 61.7%, CC(=O)N(c1ccc2oc(=O)sc2c1)S(=O)(=O)c1ccc(C)cc1 41.1%, Cc1[nH]c(N)nc(=S)c1CCCNc1ccccc1 40.1%, Oc1ccc2ccccc2c1N=Nc1nccs1 55.3%, O=S(=O)(Oc1ccccc1C(=S)N1CCOCC1)c1ccc(Cl)cc1 44.5%

inhibition, inactive:
CCOC(=O)c1c(NC(=O)C2CCN(S(=O)(=O)c3ccc(Cl)cc3)CC2)sc2c1CCCC2 1.94%, Cc1ccc(S(=O)(=O)NNC(=O)Nc2cccc3ccccc23)cc1 3.51%, CC1CN(C(=O)c2ccc3c(c2)OCO3)OC(c2ccccc2)O1 (stereo not given) 0.75%, FC(F)(F)C1CCCN(c2nsc3ccccc23)C1 (stereo not given) 33.5%, CC(C)N(C(=O)Cn1cc(SCC(=O)N2CCCC2)c2ccccc21)C(C)C -0.1%, COc1ccc(-c2nc(CS(=O)CC(=O)NCc3cccnc3)c(C)o2)cc1OC (stereo not given) 23.2%, CC(C)(C)OC(=O)N/N=C/c1ccc(C(=O)O)cc1 -10.6%, CC(NC(=S)Nc1ccc(OC(F)F)cc1)c1ccc(F)cc1 (stereo not given) -13.4%, CCCCn1c(SCC(=O)NCCc2ccc(OC)c(OC)c2)nc2c1c(=O)n(C)c(=O)n2C 4.31%, CC(C)N(c1ccccc1)c1ncnc(NCCC(=O)O)c1[N+](=O)[O-] -7.92%, Cc1nc(N2CCCC2C(=O)O)c2oc3ccccc3c2n1 (stereo not given) 2.41%, O=C(CN1CCOCC1)Nc1c(-c2ccccc2)c2cc(Br)ccc2[nH]c1=O 7.03%, COc1ccc(/C=N/Nc2ncnc3sc4c(c23)CCCC4)cc1O -12.9%, CC(=O)Nc1ccc(SCC(=O)NC(=O)c2ccc(Cl)cc2)cc1 15.4%, COc1ccccc1C(=O)NC(=S)Nc1ccccc1N1CCCCC1 14.7%, COCCN(C(=O)c1ccccc1F)c1c(N)n(Cc2ccccc2)c(=O)[nH]c1=O -9.82%, Cc1cccc(N(C(=O)Cc2cccs2)C(C(=O)NC2CCCC2)c2ccsc2)c1 (stereo not given) -14.8%, Nc1nc(C23CC4CC(CC(C4)C2)C3)cs1 -0.54%, CCCSc1nc2c(c(=O)n(C)c(=O)n2C)n1Cc1ccc(C)cc1 -1.85%, CC1=NOC(=O)/C1=C\c1ccccc1 25.2%, O=C(Nc1cc(S(=O)(=O)Nc2ccc(Cl)cc2)ccc1O)c1ccc(F)cc1F -7.73%, C=CC1=C(C(=O)O)N2C(=O)[C@@H](NC(=O)/C(=N/OCC(=O)O)c3csc(N)n3)[C@H]2SC1 30.8%, CCN1C(=O)[C@H]2[C@@H](c3ccc(C)cc3)N3C(=O)N(c4cccc(Br)c4)C(=O)[C@@]3(CC)[C@H]2C1=O 11.2%, Cc1ccccc1NC(=O)N1CCCC1C(=O)NCc1ccccc1 (stereo not given) -5.08%, Cc1cc(Cl)ccc1C(=O)C1CCCN(C(=O)CCN2CCCO2)C1 (stereo not given) -4.82%, COC(=O)N/N=C/c1ccc(-c2ccc(Cl)c(Cl)c2)o1 15.1%, CCOC(=O)CNC(=O)CSc1nc2cccnc2n1CC 0.93%, Cc1ccccc1NC(=O)CCOc1ccccc1 4.98%, Cc1ccc(C)c(OCCC(=O)Nc2cccc(S(=O)(=O)N3CCCC3)c2)c1 10.9%, CSCCC(NC(=O)C1CCC(C)CC1)C(=O)NCc1ccco1 (stereo not given) -8.36%, COc1ccc(NS(=O)(=O)c2ccc(C)c(C(=O)NNC(=O)c3csc(N4CCOCC4)n3)c2)cc1 -13.1%, Cc1cc(C)c2c(-n3cccc3)c(C(=O)NNS(=O)(=O)c3ccc(F)cc3)sc2n1 -3.3%, O=C1CCC(=O)N(c2ccccc2)N1 3.9%, CC(NC(=O)Nc1ccccc1)C(c1cccs1)N1CCN(c2ccccc2)CC1 (stereo not given) -4.15%, CCOC(=O)C1=C(CSc2nnnn2C)N(C)C(=O)NC1c1ccccc1 (stereo not given) -3.23%, CCOc1cc(C(=S)N2CCOCC2)ccc1O 20.9%, COC(=O)C1=CN(c2ccc(F)c(F)c2)C=C(C(=O)OC)C1c1ccc([N+](=O)[O-])cc1 9.34%, O=C(NCc1cn2ccsc2n1)Nc1cccc(Cl)c1 -5.66%, O=C1CSC2=NCN(c3ccccc3)CN12 -6.21%, CC(=O)Nc1ccc(NC(=O)C(NS(=O)(=O)c2ccc3c(c2)OCCO3)C(C)C)cc1 (stereo not given) 1.54%, CCOC(=O)CNc1nc(Cl)nc(Nc2ccc(OC)cc2OC)n1 1.38%, Cc1nnc(SCC(=O)N2CCOCC2)[nH]c1=O 11.7%, CC1CCCC(C)N1C(=O)CN1CCN(c2nc(-c3ccc(F)cc3)cs2)CC1 (stereo not given) -7.72%, CCN1C(=O)[C@H]2[C@@H](c3ccc(-c4ccc(OC)cc4)cc3)N[C@@](Cc3ccccc3)(C(=O)OC)[C@H]2C1=O -0.71%, COc1ccccc1-n1c(SCC(=O)Nc2ccc(Cl)cc2)nc(O)c(Cc2ccccc2)c1=O 18.6%, O=C(c1ccc(N2CCOCC2)c([N+](=O)[O-])c1)N1CCN(S(=O)(=O)c2cccs2)CC1 -8.8%, COc1ccccc1C(=O)Oc1ccc(N2C(=O)CCC2=O)cc1 -2.33%, CCN(CC(=O)Nc1ccc(NC(C)=O)cc1)C(=O)CSC(=S)N1CCCC1 5.05%, Cc1cc([N+](=O)[O-])nn1CCCC(=O)Nc1cccnc1Cl 2.45%, O=C(N/N=C\c1cc(Br)c(Br)o1)C1COc2ccccc2O1 (stereo not given) -16.5%, O=C(Cc1ccccc1Cl)N1CCN(c2ccccn2)CC1 -6.28%, O=S(=O)(c1cccc(Cn2nnc(-c3ccc(F)cc3)n2)c1)N1CCOCC1 -5.3%, Cc1ccc(N/N=C2\COC(C)(C)CC2=O)cc1 -0.27%, C[C@@H]1NS(=O)(=O)c2cc(Cl)ccc2O[C@@H]1c1ccccc1 -9.19%, CCc1cc2cc(OC)ccc2nc1SCC(=O)Nc1cc(OC)c(OC)cc1C(=O)O 19.2%, CC(CC(=O)N1CCN(S(=O)(=O)c2ccccc2)CC1)n1cncn1 (stereo not given) 21.2%, O=C(c1ccc(F)cc1)N1CCC(n2nnc3ccccc32)CC1 -6.3%, CC1(C(=O)NS(=O)(=O)Cc2cccc(Cl)c2)CCN1C(=O)Cc1ccccc1 (stereo not given) -3.36%, CCc1ccc2c(c1)NC(=O)C2(C)Cc1ccc(OC(F)(F)F)cc1 (stereo not given) 8.45%, CC(C)CNC(=O)C1(C)CCCN1C(=O)CSc1ccccc1 (stereo not given) 10.8%, Cc1cccc(OCCNC(=S)NC(=O)c2cccnc2)c1 22%, CCOC(=O)C(C)n1cnc2c(nnn2-c2cccc(OC)c2)c1=O (stereo not given) 1.6%, CCCCOc1ccc(C(=O)NCC(=O)OCC(=O)N2CCN(S(=O)(=O)c3ccc(C)cc3C)CC2)cc1 -5.79%, CCOC(=O)c1cc2sccc2n1Cc1ccc(C#N)cc1 -2.73%, CCn1ncc(C2=NOC(C(=O)Nc3ccccc3C(=O)OC)C2)c1C (stereo not given) 10.5%, Nc1ccc2nc3c(=O)[nH]c(=S)[nH]c3nc2c1 177%, O=C(Nc1ccccc1)c1ccccc1Br -11.2%, CC(=O)Oc1ccc(N(C(C)=O)S(=O)(=O)c2ccc3ccccc3c2)cc1Br -22.5%, O=C(N/N=C/c1ccc(Br)o1)c1cncc(Br)c1 6.99%, COc1ccc(Br)cc1C(=O)Nc1cccc(C)c1C 21.9%, O=C(CSc1ccccc1)Nc1cc(Cl)ccc1Oc1ccccc1 6.51%, Cc1ccc(C2CCN(C(=S)Nc3cccc(Cl)c3)C2)cc1 (stereo not given) -122%, COc1ccc(-c2nc(CS(=O)CC(=O)NCc3ccccc3)c(C)o2)cc1OC (stereo not given) 19.8%, O=C(C(Cl)Cl)N1CCN(c2ccccn2)CC1 -10.9%, O=C(CC1CCCCC1)NCc1ccco1 2.87%
